Bioassay records deposited in PubChem by National Center for Advancing Translational Sciences (NCATS).
The list is not random: actives were taken first. Their share in the collection is about 7.4%.
hNpr1 antagonist: human Npr1 receptor antagonism; P16066; HEK293 hNpr1 GloSensor cGMP, ANP-stimulated luminescence; Potency, µM (titrated, usually from 46.3 µM), inactives show top-dose activity change, negative = inhibition, actives largely listed as inhibitors; 1.6% of 76,000 active; AID 1347048; calls by dose curve; note: nearly all actives have a fitted effect of over 60% in size
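Compound pre-incubated 30 min at room temperature on GloSensor-loaded HEK293 cells stably carrying hNpr1 and the pGS-40F cGMP biosensor. Stimulation uses hNppA at 0.1 nM final; luminescence is taken at baseline and 20 min post-agonist.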
3T3 cytotox: kills NIH 3T3 cells. Potency, µM (highest dose often 96.7 µM), for the others: top-dose activity change, negative = cytotoxicity, most hits filed as inhibitors. AID 1345082. 4.3% of 94,000 active. NIH 3T3 viability, CellTiter-Glo ATP luminescence, 48-72 h; note: nearly all actives have a fitted effect of over 55% in size
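Cells were seeded at 400 per well, treated with pin-transferred compound, and kept 48 or 72 hr at 37 °C before CellTiter-Glo addition and luminescence imaging of cellular ATP.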
SNCA viab count: counter-screen for SNCA expression inhibitors: cell viability | HEK-293-SNCA-luc viability, GF-AFC fluorescence, 24 h | Potency, µM (top dose mostly 57.1 µM), inactives show at the top dose activity change, negative = cytotoxicity, most hits filed as cytotoxic | 0.12% of 150,000 active;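 note: 0% = DMSO-treated cells and -100% = medium-only wells without cells; nearly all actives have a fitted effect of over 30% in size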
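HEK-293-SNCA-luc cells (1500/well) plated 24 h, then exposed 24 h to a dilution series; GF-AFC added 30 min at 37C, fluorescence 405/540 nm; normalised to medium-only and DMSO wells, Hill fit.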
Luciferase inh: Photinus pyralis luciferase inhibition; P08659; purified P. pyralis luciferase, luminescence, biochemical; Potency, µM (titrated, usually from 115 µM), usual class: inhibitors; 2.5% of 76,000 active; note: nearly all actives have a fitted effect of over 65% in size
Target sequence (P08659 whole entry, looked up): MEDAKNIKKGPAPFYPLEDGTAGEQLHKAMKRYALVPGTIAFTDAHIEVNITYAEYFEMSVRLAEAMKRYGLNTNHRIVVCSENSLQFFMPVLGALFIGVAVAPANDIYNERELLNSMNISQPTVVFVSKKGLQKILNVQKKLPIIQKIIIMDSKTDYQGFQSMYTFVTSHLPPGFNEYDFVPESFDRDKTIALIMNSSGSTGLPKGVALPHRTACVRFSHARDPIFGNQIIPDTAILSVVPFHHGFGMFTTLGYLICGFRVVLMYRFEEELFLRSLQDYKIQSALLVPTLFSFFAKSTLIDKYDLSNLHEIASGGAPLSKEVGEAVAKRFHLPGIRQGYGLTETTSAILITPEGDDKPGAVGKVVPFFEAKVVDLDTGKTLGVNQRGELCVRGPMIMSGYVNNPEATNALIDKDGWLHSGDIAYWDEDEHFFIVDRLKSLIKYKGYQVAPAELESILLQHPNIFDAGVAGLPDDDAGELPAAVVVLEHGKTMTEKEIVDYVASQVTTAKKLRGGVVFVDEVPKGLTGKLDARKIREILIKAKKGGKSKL
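Luminescence read by CCD imaging after purified firefly luciferase (10nM final) was added to substrate buffer holding 10uM D-luciferin and 10uM ATP, pH 7.5, pre-dosed with compound.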
SNCA expr inh: inhibitors of alpha-synuclein (SNCA) gene expression; HEK-293 SNCA-luciferase knock-in, luminescence, 24 h; Potency, µM (doses to about 57.2 µM), without a hit: top-dose activity change, negative = inhibition, actives largely listed as inhibitors; 0.17% of 140,000 active; AID 1671194;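 note: plate controls were DMSO cells for no effect and cell-free wells for full effect; nearly all actives have a fitted effect of over 45% in size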
HEK cytotox: kills HEK 293 cells; HEK 293 viability, ATP luminescence (CellTiter-Glo), 48-72 h; Potency, µM (doses to about 115 µM), for inactives: top-dose activity change, negative = cytotoxicity, usual class: inhibitors; 6.6% of 94,000 active; note: nearly all actives have a fitted effect of over 60% in size
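Luminescence from cellular ATP, measured with CellTiter-Glo, indicates HEK 293 viability. Cells plated at 250 cells/well are treated with compound for 48 or 72 hr at 37 degree Celsius before reagent addition.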
* hit, by the source's call; i = inactive; ? = inconclusive; / = no result given; [ ] = another dose, or the depositor's remark. Unless noted, calls come from the whole dose curve; as a rule, active = well fitted curve in the direction sought with a large enough effect; inconclusive = small, poorly fitted or top-dose-only effect, or another doubt; inactive = no such curve, though single readings can be large; an effect the other way counts as inactive or inconclusive. Unless noted, % is set by controls: 0 for no effect and ±100 for the full control effect; potency is the fitted concentration of half-maximal effect.

SMILES	hNpr1 antagonist	3T3 cytotox	SNCA viab count	Luciferase inh	SNCA expr inh	HEK cytotox
Cn1nccc1-c1nccc2c(=O)cc(N3CCOCC3)oc12	-6%[70.6 µM]	50µM*	-10%[87.6 µM]	i	21%[87.6 µM]	?
OCc1cccc(-c2ccc3ncc(Nc4cccc(F)c4)n3n2)c1	-24%[70.6 µM]	28µM*	-2%[87.6 µM]	i	2%[87.6 µM]	56µM*
COc1ccc(-c2c(C(=O)NCCCc3ccccc3)nc3sccn23)cc1	/	35µM*	-13%	/	-8%	?
Cc1noc(C)c1S(=O)(=O)N1CCOc2ccc(CN3CCOCC3)cc2C1	/	-35%	6%	/	-19%	-12%
CCOc1ccc(NC(=O)CCCc2nc(-c3cccc(OC)c3)no2)cc1	/	/	-11%	/	48%	/
O=C1OCC2(CCN(Cc3ccc4c(c3)CCO4)C2)N1Cc1ccccc1 (stereo unspecified)	-10%[70.6 µM]	?	-7%[87.6 µM]	i	-11%[87.6 µM]	?
COc1ccccc1-c1cccc(CN2CCC(NC(=O)c3ccccc3Cl)CC2)c1	/	?	-2%	/	-7%	79µM*
CC1=C[C@@H](CN2CCN(c3ccccn3)CC2)[C@H](C(C)C)C[C@H]1Cc1nnc(-c2ccccc2)o1	-28%	?	?	i	-29%	40µM*
O=C(c1ccc(F)cc1)N1CCN(Cc2ccccc2-c2cccnc2)CC1	/	?	11%[12.5 µM]	/	-8%	?
COCC(=O)Nc1cccc(-c2nc3cccnc3s2)c1	/	/	6%	/	120%	/
O=C(NCCCc1ccccc1)c1cc2n(n1)CC(c1ccc3c(c1)OCO3)OC2 (stereo unspecified)	-23%	28µM*	-1%	i	-28%	?
O=C(CN1C(=O)C(c2ccccc2)=NC12CCCC2)Nc1ccc(C(F)(F)F)cc1	?	?	-4%[12.5 µM]	i	?	45µM*
Cc1cnc(C2CCN(S(C)(=O)=O)C2)n1Cc1ccc(F)cc1 (stereo unspecified)	/	-16%	?	/	-3%	1%
Cc1ccc(CC(=O)N2CCC(Cc3nc(-c4ccccc4)no3)CC2)cc1	?	?	8%	i	-8%	?
OC[C@@H]1CNC[C@H]1C1CCN(Cc2ccc(F)c(Br)c2)CC1	7%	35µM*	-1%[12.5 µM]	i	14%	?
COCC(=O)N1CCCN(c2ccnc3ccnn23)CC1	/	-17%[138 µM]	12%[87.6 µM]	/	2%[87.6 µM]	-2%[172 µM]
CN(C)CCNc1cc2c(cn1)NCCN(Cc1ccccc1)C2	-1%[70.6 µM]	?	3%[87.6 µM]	i	25%[87.6 µM]	?
CCC(C)NC(=O)c1cc(-c2ccc(C(F)(F)F)cc2)nc2c1cnn2C (stereo unspecified)	/	?	/	/	/	-20%
O=C(c1cn2cc(-c3ccccc3)sc2n1)N1CCOCC1	/	?	1%[87.6 µM]	/	-89%[87.6 µM]	89µM*
CS(=O)(=O)N1CCc2ccc(C(=O)Nc3ccc(F)cc3Cl)cc21	0%	-6%	21%	?	49%	?
COc1ccc(-c2cc(CC3(NCc4ccccc4O)COC3)no2)cc1	-18%[70.6 µM]	?	-26%[87.6 µM]	i	4%[87.6 µM]	100µM*
Cc1csc(NC(=O)c2nc3c(o2)CCN(CC2CCCC2)CC3)n1	-3%[70.6 µM]	?	2%[87.6 µM]	28µM*	43%[87.6 µM]	?
COc1cccc(-c2cc(C(=O)NCc3ccccn3)c3cnn(C)c3n2)c1	/	?	/	/	/	79µM*
CCOc1ccc(C(=O)NC2CCCN(c3cc(-c4ccc(F)cc4)[nH]n3)C2)cc1OCC (stereo unspecified)	0%	32µM*	-6%	i	-2%	28µM*
COc1ccc(NC(=O)c2ccc3c(c2)N(C(=O)c2ccc(OC)cc2)CC3)cc1	?	?	-28%	?	28%	?
SMILES	hNpr1 antagonist	3T3 cytotox	SNCA viab count	Luciferase inh	SNCA expr inh	HEK cytotox
O=C(COc1ccc(F)cc1)N1CCC(N2C(=O)C3(CCCC3)C2c2ccccc2)CC1 (stereo unspecified)	/	?	-11%	/	-28%	?
O=C(NC1CCN(CCn2nc3n(c2=O)CCCC3)C1)c1ccc2c(c1)OCO2 (stereo unspecified)	/	-6%	/	/	/	i
CC(=O)N1CCC(C(=O)N2CCCN(c3cc(-c4ccc(Cl)cc4)[nH]n3)CC2)CC1	-3%	-12%	-2%	i	14%	1%
CN1CCC2(C1)CN(Cc1ccccc1)c1ccc(C(=O)NC3CCCCC3)cc12 (stereo unspecified)	-1%[70.6 µM]	?	-4%[87.6 µM]	i	16%[87.6 µM]	79µM*
CCOCC1(C)COc2ccc(C(=O)Nc3cccc(N(C)C)c3)cc2N1 (stereo unspecified)	0%[70.6 µM]	?	-5%[87.6 µM]	63µM*	-3%[87.6 µM]	?
Cc1cc(C)cc(NC(=O)c2cc3n(n2)CC(c2ccc4c(c2)OCO4)OC3)c1 (stereo unspecified)	-19%	?	6%	i	-18%	89µM*
O=C(Nc1cncnc1)C1CCCN1c1nc2ncccc2o1 (stereo unspecified)	/	-19%[138 µM]	-22%[87.6 µM]	/	5%[87.6 µM]	-11%[172 µM]
NCc1ccc(-c2ccc(F)cc2)cc1	/	89µM*	1%[87.6 µM]	/	10%[87.6 µM]	100µM*
CC(C)C(=O)Nc1ccc(C2(C(=O)NCc3cccs3)CCCCC2)cc1	6%	32µM*	3%	i	8%	?
CN(Cc1ccc(-c2ccccc2)cc1)Cc1ccnn1C	20µM*	?	2%[87.6 µM]	?	32%[87.6 µM]	25µM*
COc1ccc(/C=C/c2ccc3c(c2)C(=O)N2CC[C@H](N)[C@H]2C(=O)N3)cc1	1%[70.6 µM]	?	-14%[87.6 µM]	20µM*	65%[87.6 µM]	100µM*
O=C1NC(=NC2CCCC2)C2(CCCN(Cc3ccccc3)C2)N1c1cccnc1 (stereo unspecified)	/	25µM*	5%	/	5%	-10%
CCOc1cc(C(=O)N2CCN(c3cc(-c4ccc(Cl)cc4)[nH]n3)CC2)cc(OCC)c1OCC	-5%	32µM*	-11%	i	?	35µM*
Cc1ccc(CN2CCc3nc(C(=O)Nc4nc(C)cs4)oc3CC2)cc1	-21%[70.6 µM]	?	-23%[87.6 µM]	i	?	71µM*
CCCCNc1nc2c(s1)C[C@]1(C)CC[C@@H]3[C@H](OC(=O)[C@H]3C)[C@H]1[C@@H]2C	18µM*	?	-9%[87.6 µM]	?	-20%[87.6 µM]	?
CC1=C(CCC(C)O[C@@H]2O[C@H](CO)[C@@H](O)[C@H](O)[C@H]2O)C(C)(C)CC(O)C1 (stereo partly specified)	/	/	-6%	/	/	/
O=C(Cc1ccccn1)N1CCN(c2nccc(Nc3ccccc3Cl)n2)CC1	/	?	-4%	/	-6%	?
